Screening data: PubChem, National Center for Advancing Translational Sciences (NCATS)
DT40 TDP1 CPT: DT40-hTDP1 cell growth loss with CPT; actives 12% (n = 420,000); chicken DT40 Tdp1-/-;hTDP1 cells + 20 nM CPT, ATP luminescence, 48 h; AID 686979; Potency, µM (top dose mostly 46.2 µM), for inactives: at the highest dose activity change, negative = growth inhibition, usual class: inhibitors; note: potency is the fitted concentration of half-maximal effect; nearly all actives have a fitted effect of over 55% in size
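Chicken DT40 Tdp1-/- cells stably complemented with human TDP1 were seeded at 400 cells/well in medium containing 20 nM camptothecin, exposed to pin-transferred compounds, and grown at 37 °C for at least 48 hr. Viability was read as ATP luminescence.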
IL1B secr inh: inhibitors of inflammasome signaling (IL-1 beta secretion); THP-1 LPS/ATP IL-1B secretion, AlphaLISA, 16 h; active compounds read low; activity change, % at 57.5 µM; AID 743279; actives 4.7% (n = 360,000); in the data active = activity change below about -50%; inconclusive = mostly about -30% to -49%
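Secreted IL-1B measured by AlphaLISA bead assay after 16 h compound exposure of THP-1 cells; compounds (final up to 57.5 uM) added 1 h before LPS (250 ng/mL) and ATP (1.25 mM) stimulation; lower signal means less secretion.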
HT1080 IDH1KD tx: toxicity to HT-1080 IDH1 knockdown cells (counter line); HT-1080 IDH1 knockdown viability, ATP luminescence, 48 h; Potency, µM (doses to about 46.1 µM), for the others: top-dose activity, negative = toxicity, usual class: cytotoxic; actives 2% (n = 360,000);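 note: potency is the fitted concentration of half-maximal effect; 0% = DMSO wells and -100% = cell-free medium wells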
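IDH1KD HT-1080 cells, 750/well, RPMI + 5% FBS; compound pinned after 2 h settling; 48 h, 37 °C; CellTiter-Glo luminescence; % activity normalised to DMSO and no-cell wells; curves fitted, classed by r2 and efficacy.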
DT40 TDP1 no CPT: qHTS for Inhibitors of human tyrosyl-DNA phosphodiesterase 1 (TDP1): qHTS in cells in absence of CPT. DT40 Tdp1-/- hTDP1 cells, no CPT, ATP luminescence, 48 h. Potency, µM (doses to about 46.2 µM), without a hit: at the top dose activity change, negative = growth inhibition, most hits filed as inhibitors. actives 15% (n = 420,000); note: potency is the fitted concentration of half-maximal effect; nearly all actives have a fitted effect of over 55% in size
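Growth of hTDP1-complemented DT40 Tdp1-knockout cells is measured by ATP luminescence after at least 48 hr compound exposure at 37 °C, with DMSO substituting for the 20 nM CPT used in the parallel screen.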
HT1080NT lethal: kills 2HG-producing HT-1080-NT fibrosarcoma cells | AID 686970 | actives 1.6% (n = 360,000) | HT-1080-NT fibrosarcoma viability, CellTiter-Glo ATP luminescence, 48 h | Potency, µM (series often up to 46.1 µM), without a hit: at the highest dose activity, negative = less viability, usual class: cytotoxic;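 note: NT is the 2HG producing partner of a matched IDH1 knockdown line; potency is the fitted concentration of half-maximal effect; 0% = DMSO-treated cells and -100% = media-only wells without cells; nearly all actives have a fitted effect of over 55% in size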
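750 cells/well, RPMI + 5% FBS; 2 h settle, compound pin-transfer, 48 h at 37 degrees C. CellTiter-Glo 10 min RT, luminescence. Normalized to DMSO and media-only wells.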
* = called active by the depositor; ? = inconclusive; / = no result shown; [ ] = remark or other dose. Most compounds without a hit are left out; they make up all but 19% or so of the library. Unless noted, calls come from the whole dose curve; as a rule, active = well fitted curve in the direction sought with a large enough effect; inconclusive = small, poorly fitted or top-dose-only effect, or another doubt; inactive = no such curve, though single readings can be large; an effect the other way counts as inactive or inconclusive. Unless noted, % is set by controls: 0 for no effect and ±100 for the full control effect.

SMILES	DT40 TDP1 CPT	IL1B secr inh	HT1080 IDH1KD tx	DT40 TDP1 no CPT	HT1080NT lethal
Cn1cccc1C(=O)N1CCC2(CCCN(C(=O)Nc3cccc(C#N)c3)C2)CC1	-4%	/	/	-23%	/
CC12COC3(C(=O)Nc4ccc(F)cc4)CC1CCC32C (stereo not given)	-20%	5	5%	?	2%
COc1cc(COc2ccc(S(=O)(=O)N3CCOCC3)cc2[N+](=O)[O-])ccc1OC(F)F	18µM*	-11	-26%	?	-6%
Cc1cc(C)cc(Nc2sc(C(=O)c3ccccc3)c(N)c2S(=O)(=O)c2ccccc2)c1	-24%	/	/	?	/
O=C(Nc1c(F)cc(F)cc1Br)c1cc(S(=O)(=O)N2CCN(c3ccccn3)CC2)ccc1F	?	-26	-4%	26µM*	-6%
CCNc1nc(NCC)nc(NS(=O)(=O)c2ccc(N)cc2)n1	16%	-12	11%	-2%	9%
CCn1c(SCC(=O)Nc2ccccc2OC)nc2ccccc2c1=O	?	-72*	-8%	?	1%
O=C([C@@H]1CC=C[C@@H]2CCN(C3CC3)C(=O)[C@@H]21)N1CCN(c2ccccc2)CC1	-9%	18	4%	4%	-3%
CCN(CC)C(=O)c1cccc(NC(=O)CCc2nc3sc4c(c3c(=O)[nH]2)CCCC4)c1	?	-16	-4%	?	-4%
CCc1cc2ccccc2nc1SCC(=O)N1CCN(C(=O)c2ccco2)CC1	?	?	9%	?	6%
CCc1ccc(NC(=S)NC(=O)c2c(-c3ccccc3Cl)noc2C)cc1	12%	-51*	-1%	?	-8%
COc1cc(C(=O)N=c2sc3c(C)ccc(OC)c3n2C)cc(OC)c1OC	15µM*	43	0%	5.2µM*	11%
CCn1c2ccccc2c2cc(CN3CCN(Cc4ccccc4C)CC3)ccc21	16µM*	/	/	?	/
Cc1ccc(-c2c(NCCc3ccccc3)c(=O)c2=O)cc1	0%	18	11%	-19%	4%
CCSc1nnc(NC(=O)C(C(F)(F)F)C(F)(F)F)s1	?	-20	1%	?	-12%
CC(=O)Nc1cc(-c2ccccc2CN(C)C)cn2c(-c3ccc(F)c(Cl)c3)cnc12	?	-17	0%	?	14%
CSc1cccc(CN2CCN(CCC(C)C)C(CCO)C2)c1 (stereo not given)	3%	-1	-9%	?	-9%
O=C1CC(=O)OC(c2ccc([N+](=O)[O-])cc2)O1	3.3µM*	-55*	4.6µM*	2.3µM*	16µM*
O=c1c(-c2ccccc2)nc2cncnc2n1Cc1ccc(F)cc1	?	/	/	21µM*	/
Cc1nc(-c2ccc(Br)cc2)ccc1C(=O)O	-4%	-5	7%	0%	8%
Cc1ccc(NC(=O)Cc2cc(C(=O)O)c3ccccc3n2)c(C)c1	15µM*	-6	?	21µM*	-23%
O=C(Nc1cccs1)Nc1c(F)c(F)cc(F)c1F	-12%	16	11%	-5%	3%
COc1ccc(Cl)cc1C1=CC(=O)C[C@H](c2ccc(F)cc2)C1	?	-1	-3%	?	-7%
O=C(NC1CCCCC1)c1ccc(CSc2nc3ccncc3n2Cc2cccc(F)c2)cc1	?	/	/	18µM*	/
Cc1ccc(NC(=S)NCc2ccc3c(c2)OCO3)c(C)c1	?	?	7%	21µM*	0%
CCCc1cc(=O)oc2cc(OC(=O)CN3C(=O)NC4(CCCC4)C3=O)ccc12	-21%	2	-3%	-27%	-4%
O=C(NCCc1ccccc1Cl)c1ccc(Cn2c(=O)c3cccn3c3cccnc32)cc1	10µM*	/	/	10µM*	/
